Screening results from PubChem BioAssay.
A549 tox – Nrf2 qHTS screen for inhibitors: counterscreen for cytotoxicity. hit rate 0.16% among 390,000. A549 ARE-Fluc cells, CellTiter-Fluor viability, 18-24 h. Potency, µM (titrated, usually from 46 µM), most hits filed as inhibitors
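A549 ARE-Fluc cells in 5% FBS OPTI-MEM, 5000 cells/well, rested 2 h then exposed to compounds in concentration-response for 18-24 h at 37 °C. Viability by CellTiter-Fluor fluorescence (Ex 405/Em 525) after 30 min; luciferase luminescence (BugLite, 15 min, RT) read afterwards.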
LDHA inh – qHTS assay for inhibitors of human lactate dehydrogenase; purified LDHA, NADH/diaphorase-resazurin fluorescence; stronger effect = lower value; activity change, % (values are at about 110 or 230 µM); hit rate 0.15% among 480,000; AID 1347041, 2019; in the data active = activity change below about -30%; inconclusive = mostly about -25% to -30%
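Human LDH5 at 2 nM final in Tris HCl pH 7.4 with 0.06 mM NADH and 0.2 mM pyruvate, reacted 5 minutes at room temperature. Remaining NADH coupled via diaphorase/resazurin; resorufin fluorescence read at 0 and 20 minutes, normalized to enzyme-free and DMSO wells.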
ERG-DNA inh – qHTS for Small Molecule Inhibitors of the ERG Ets/DNA interaction. Potency, µM (top dose mostly 76.9 µM), most hits filed as inhibitors. hit rate 0.028% among 370,000. AID 624246, 2012. Transcriptional regulator ERG (Homo sapiens), P11308. fluorescence polarization, His-ERG Ets domain / labelled DNA; active = well fitted inhibition curve with a large enough effect in the polarisation, with a control signal flat; inconclusive = small, poorly fitted or top-dose-only effect, or effect the other way, or a change in a side signal; inactive = no such curve, though single readings can be large or run the other way; the % refers to the polarisation;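 note: polarization taken with two DNA probes labelled with fluorescein and Texas red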
Target sequence (P11308 whole entry, looked up, the tested form may be a part): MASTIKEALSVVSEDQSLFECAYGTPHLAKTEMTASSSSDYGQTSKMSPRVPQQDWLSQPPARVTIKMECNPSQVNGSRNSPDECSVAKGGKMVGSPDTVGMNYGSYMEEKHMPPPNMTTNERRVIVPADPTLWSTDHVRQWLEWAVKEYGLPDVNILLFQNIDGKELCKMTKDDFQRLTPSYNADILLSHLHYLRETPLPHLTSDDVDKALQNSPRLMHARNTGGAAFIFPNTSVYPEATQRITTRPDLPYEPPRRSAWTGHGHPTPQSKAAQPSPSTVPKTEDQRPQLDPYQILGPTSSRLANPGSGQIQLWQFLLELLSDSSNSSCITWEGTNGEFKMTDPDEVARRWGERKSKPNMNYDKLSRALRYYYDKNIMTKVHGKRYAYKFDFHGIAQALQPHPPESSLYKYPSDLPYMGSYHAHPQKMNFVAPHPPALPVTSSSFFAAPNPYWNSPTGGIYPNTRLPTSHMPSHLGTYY
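His-tagged ERG Ets domain (1 uM in the protein solution; 300mM KCl, 50mM Tris-HCl, 1mM EDTA, 1mM DTT, pH 7.5) received compound, then a probe mix of 5 nM fluorescein-DNA and 100nM Texas-615-DNA. Fluorescence polarization was read for both dyes.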
Nrf2 inh – Nrf2 qHTS screen for inhibitors; hit rate 2.1% among 360,000; AID 504444, 2011; A549 ARE-Fluc reporter, luciferase luminescence, 18-24 h; Potency, µM (series often up to 46 µM), hits mostly inhibitors; note: nearly all actives have a fitted effect of over 60% in size
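Nrf2 activity is the BugLite luminescence, read 15 min after reagent at room temperature, following CellTiter-Fluor cytotoxicity readout (30 min, 37C). Compound titrations were applied for 18-24 h to 5000 A549 ARE_Fluc cells/well in 5% FBS OPTI-MEM.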
Nrf2 ARE act – qHTS of Nrf2 Activators. AREc32 ARE-luciferase reporter (MCF7-derived line), luminescence, 24 h. Potency, µM (doses to about 46.1 µM), usual class: activators. hit rate 0.31% among 410,000. AID 624171, 2012; note: nearly all actives have a fitted effect of over 65% in size
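Luciferase luminescence (Steady-Glo, 30 min at room temperature) served as the read-out of ARE activation in AREc32 cells treated with compounds for 24 hr at 37 deg C.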
12-LOX inh – Primary qHTS assay for inhibitors of human arachidonate 12S-lipoxygenase (ALOX12): Round 2; AID 1671190, 2021; purified 12hLO, xylenol orange hydroperoxide absorbance; hit rate 1.1% among 580,000; Potency, µM (series often up to 108 µM), most hits filed as inhibitors; Polyunsaturated fatty acid lipoxygenase ALOX12 (Homo sapiens), P18054
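Purified human 12hLO at 150 nM in 25 mM Hepes, 0.01% Triton X-100, pH 7.0, preincubated 15 min at room temperature with compound. Reaction started with 40 uM arachidonic acid, 30 min at room temperature. Hydroperoxide measured by Fe-xylenol orange, 573/405 nm absorbance ratio.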
Of the large screens only hits and unclear results are named; the others gave an inactive call; ! = not confirmed by another sample. Sampled rows, rich in hits. Any-hit rate of the full collection: about 2.7%. Unless noted, calls come from the whole dose curve; as a rule, active = well fitted curve in the direction sought with a large enough effect; inconclusive = small, poorly fitted or top-dose-only effect, or another doubt; inactive = no such curve, though single readings can be large; an effect the other way counts as inactive or inconclusive.

COc1ccc(-c2csc(NC(=O)CSCc3c(C)noc3C)n2)cc1OC	Nrf2 inh 23µM
COc1ccc([C@H]2Cc3cccc(O)c3C(=O)O2)cc1O	Nrf2 ARE act inconclusive
O=C1NC(=S)SC1=Cc1ccccc1Cl	A549 tox inconclusive, Nrf2 inh inconclusive, 12-LOX inh inconclusive
COc1ccc(NS(=O)(=O)c2csc(C(N)=O)c2)cc1	none
Cc1cccc(C(=O)NC(=S)Nc2ccc(S(=O)(=O)N3CCCCC3)cc2)c1	Nrf2 inh inconclusive, 12-LOX inh 11µM
COc1ccc(/C=C/C(=O)OCC(=O)Nc2ccc(Cl)c(S(=O)(=O)N(C)C)c2)cc1OC	12-LOX inh 0.79µM
CC(C)CC(=O)NC(=S)Nc1nc(-c2cccc3ccccc23)cs1	A549 tox inconclusive, Nrf2 inh 26µM, 12-LOX inh inconclusive
CCCCN(CCCC)CCNC(=O)c1cc(-c2cccnc2)nc2ccc(S(=O)(=O)N3CCC(C)CC3)cc12	none (no result: Nrf2 inh)
O=C(CSC1CCCCC1)c1ccc(OC(F)F)cc1	12-LOX inh inconclusive (no result: A549 tox, ERG-DNA inh, Nrf2 inh, Nrf2 ARE act)
O=C(/C=C/c1ccco1)c1cccc([N+](=O)[O-])c1	Nrf2 ARE act inconclusive, 12-LOX inh 25µM
CCOc1ccc(S(=O)(=O)N(CC(=O)N/N=C/c2ccc(-c3ccc([N+](=O)[O-])cc3)o2)c2ccccc2)cc1	A549 tox inconclusive, 12-LOX inh 32µM (no result: Nrf2 inh)
COc1ccc(OC)c(NC(=O)Cn2c(N3CCc4ccccc4C3)nc(C)cc2=O)c1	none (no result: A549 tox, LDHA inh, ERG-DNA inh, Nrf2 inh, Nrf2 ARE act)
CCc1ccc(OCC2c3cc(OC)c(OC)cc3CCN2C(=S)NC)cc1 (stereo not given)	Nrf2 inh 18µM
CCOC(=O)c1nc(Nc2ccccc2CC)c2ccccc2n1	Nrf2 inh 23µM
C=CCSc1nnc(-c2cccc3ccccc23)o1	none (no result: ERG-DNA inh)
CCCCN(C)C(=O)Cn1c(=O)n(Cc2ccc3c(c2)OCO3)c(=O)c2sccc21	12-LOX inh inconclusive (no result: A549 tox, ERG-DNA inh, Nrf2 inh, Nrf2 ARE act)
COc1cccc(C2c3c(ncn(-c4ccccc4)c3=N)Oc3ccc4ccccc4c32)c1 (stereo not given)	A549 tox 15µM!, Nrf2 inh 15µM! (no result: ERG-DNA inh, Nrf2 ARE act, 12-LOX inh)
CCCn1nc(S(=O)(=O)N2CCCC2)c(C(=O)OCC)c1C	12-LOX inh 11µM (no result: A549 tox, ERG-DNA inh, Nrf2 inh, Nrf2 ARE act)
O=C(Nc1ccc2[nH]c(=S)sc2c1)c1ccccc1	Nrf2 inh inconclusive, 12-LOX inh inconclusive
Cc1ccc(-c2nc(C#N)c(N3CCN(C)CC3)o2)cc1	none (no result: A549 tox, ERG-DNA inh, Nrf2 inh, Nrf2 ARE act)
Cc1cc(C)cc(C(=O)NC(=S)Nc2ccc(Cc3ccncc3)cc2)c1	Nrf2 inh inconclusive, 12-LOX inh 45µM
Brc1cccc[n+]1CCCC[n+]1ccccc1Br	LDHA inh -62 (no result: A549 tox, ERG-DNA inh, Nrf2 inh, Nrf2 ARE act, 12-LOX inh)
OCC1CCN(c2ccc(-c3nc(CCCc4ccccc4)no3)cn2)CC1	none (no result: A549 tox, LDHA inh, ERG-DNA inh, Nrf2 inh, Nrf2 ARE act)
Cc1ccc(N2C(=O)CS(=O)C(c3ccccc3)C2=O)cc1C (stereo not given)	Nrf2 ARE act inconclusive, 12-LOX inh 22µM
Cc1ccccc1Nc1nnc(SCc2cc([N+](=O)[O-])cc3c2OCOC3)s1	Nrf2 inh 26µM
O=S(=O)(c1ccc2nc(N3CCN(c4ccc(F)cc4)CC3)ccc2c1)N1CCCC1	12-LOX inh inconclusive (no result: A549 tox, ERG-DNA inh, Nrf2 inh, Nrf2 ARE act)
Cc1cc2c(N3CCCCC3C)ncnc2s1 (stereo not given)	Nrf2 inh 20.6µM
COc1ccc(C(=O)Sc2ccc(C)cc2)cc1OC	Nrf2 ARE act inconclusive
CC(C)NC(=O)c1cccc2c1CCCN2CC(=O)NC(N)=O	none (no result: A549 tox, ERG-DNA inh, Nrf2 inh, Nrf2 ARE act)
COc1ccc(NC(=O)c2nc(-c3ccccc3)n(-c3ccc(F)cc3)n2)c(OC)c1	none (no result: A549 tox, ERG-DNA inh, Nrf2 inh, Nrf2 ARE act)
COc1ccc(NC(=O)c2cc(-c3ccc(C)o3)nc3ccccc23)c(OC)c1	12-LOX inh inconclusive
